# From PubChem BioAssay (NCATS)
# Results filed as inconclusive are left out. A call without a number means that no potency is given here. The source made the active and inactive calls. Calls follow the shape of the dose curve; as a rule, active = well fitted cell-killing curve with a large enough effect; inconclusive = small, poorly fitted or top-dose-only effect, or effect the other way; inactive = flat fitted curve, though single readings scatter.
# Test system: CAOV3
# Experiment: Primary qHTS to identify gynecologic anti-cancer compounds using libraries of approved drugs and bioactive compounds (AID 1345084); also: nearly all actives have a fitted effect of over 55% in size
# Settings: Gynecologic cancer cell panel viability, ATPlite luminescence, 48 h; series mostly up to 57.5 µM
# Procedure, shortened: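 48 h compound exposure at 37 C, 5% CO2; five-point qHTS. ATPlite luminescence readout of cell ATP.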
# Potency is read from the fitted curve at half-maximal effect.
row,SMILES,Potency
1,COc1ccc2c3c4n(c2c1)[C@@H](C=C(C)C)OOC(C)(C)C[C@@H]4N1C(=O)[C@@H]2CCCN2C(=O)[C@]1(O)[C@H]3OCC=C(C)C,inactive
2,CC1=CC2/C=C(\C)CCCC(O)/C=C/C(=O)OC23C(=O)NC(CC(C)C)C3C1C (stereo unspecified),inactive
3,C=CC(C)(C)c1[nH]c2c(CC=C(C)C)cc(CC=C(C)C)cc2c1C[C@@H]1NC(=O)[C@H](C)NC1=O,inactive
4,COc1cc(O)c2c(c1)/C=C/C[C@@H](O)[C@@H](O)C(=O)CCC[C@H](C)OC2=O,inactive
5,CC(=O)O[C@H]1CC[C@H]2[C@@H]3CC[C@H]4CC(=O)C=C(C)[C@]4(C)[C@H]3CC[C@]12C,inactive
6,COc1cc(N2CCN(C)CC2)ccc1N,inactive
7,COCC(C(=O)OC1CC2CCC(C1)N2C)c1ccccc1 (stereo unspecified),inactive
8,N#CC(O[C@@H]1O[C@H](CO)[C@@H](O)[C@H](O)[C@H]1O)c1ccccc1 (stereo partly specified),inactive
9,CC[C@H]1C2CC3[C@@H]4N(C)c5ccccc5[C@]45C[C@@H]([C@H]2[C@H]5O)N3[C@H]1O,inactive
10,NC(=O)c1ncn2c1CN=C(c1ccccc1Br)c1cc(F)ccc1-2,inactive
11,Cc1c(N2C(=O)[C@@H]3[C@H](O)CCN3C2=O)ccc(C#N)c1Cl,inactive
12,CC(=O)O[C@@H]1[C@H]2CC[C@H]3[C@@](C)(O)[C@@H]4C[C@H](O)C(C)(C)[C@@]4(O)[C@H](O)C[C@@]13C[C@@]2(C)O,inactive
13,CC(=O)N1N=C(c2ccc(N)cc2)c2cc3c(cc2C[C@H]1C)OCO3,inactive
14,COC(=O)[C@]12CCCC(C)(C)C1CCc1cc(C(C)C)c(O)c(O)c12 (stereo partly specified),inactive
15,COc1ccc(CN(C(=O)[C@@H](N)Cc2c(C)cc(C(N)=O)cc2C)[C@@H](C)c2ncc(-c3ccccc3)[nH]2)cc1C(=O)O,inactive
16,C=CC/C=C\C/C=C\CCCCCCCc1cc(O)cc(O)c1,inactive
17,CN1C2CCC1CC(OC(=O)N1Cc3ccccc3NC1=O)C2 (stereo unspecified),inactive
18,COC(=O)CC1CC2(C(=O)c3c(O)cccc3C2(O)C(=O)OC)C(C)O1 (stereo unspecified),inactive

row,SMILES,Potency
1,c1cncc(OC[C@@H]2CCN2)c1,inactive
2,Cc1c(Cl)c(OCC(=O)N2CCN(C)CC2)nc2sc(C(=O)NC3CC3)c(N)c12,inactive
3,CN1CCc2cc3c(cc2C1C1OC(=O)c2c1ccc1c2OCO1)OCO3 (stereo unspecified),inactive
4,C#CCO[C@H]1CN2CCC1CC2,inactive
5,CC1CCCC(O)CC(=O)Cc2cc(O)cc(O)c2C(=O)O1 (stereo unspecified),inactive
6,COc1ccsc1CNCC[C@@]1(c2ccccn2)CCOC2(CCCC2)C1,inactive
7,C1=C(c2cnc[nH]2)c2ccsc2CC1,inactive
8,C/C=C1/CN2CC[C@]34C(=Nc5ccc(OC)cc53)C2C[C@@H]1C4(CO)C(=O)OC (stereo partly specified),inactive
9,Cc1cccc(NC(=O)N[C@H]2CN(C)c3ccccc3C(c3ccccc3)=N2)c1,inactive
10,Oc1ccc2c3c1O[C@H]1c4[nH]c5c(N=C=S)cccc5c4C[C@@]4(O)[C@@H](C2)N(CC2CC2)CC[C@]314,inactive
11,CO[C@@H]1[C@H](O)[C@@H](O[C@@H]2C[C@H]3CC[C@@H]4C(CC[C@]5(C)[C@@H](C6=CC(=O)OC6)CC[C@]45O)[C@@]3(C)[C@H](O)C2)O[C@H](C)[C@@H]1O (stereo partly specified),631 nM (active)
12,C[C@@H]1CCC/C=C/[C@H]2C[C@@H](O)C[C@@H]2[C@@H](O)/C=C/C(=O)O1,316 nM (active)
13,C[C@]12CCC(=O)C=C1CC[C@@H]1[C@@H]2[C@@H](O)C[C@]2(C)C(=O)CC[C@@H]12,inactive
14,CCC(C)(O)C1(C(=O)O)COC(=O)C1 (stereo unspecified),inactive
15,COC(=O)C1=COC(C)C2CN3CCC4(C(=O)Nc5ccccc54)C3CC12 (stereo unspecified),inactive
16,CC1(C)C(=O)N(c2ccc(C#N)c(C(F)(F)F)c2)C(=O)N1CCCCO,inactive
17,O=C1N[C@@H](Cc2ccccc2)CN2CCCC[C@@H]12,inactive
18,CN1C(=O)CN=C(c2ccccc2Cl)c2cc(Cl)ccc21,inactive
